Unmarked numbers belong to inactive results. Inconclusive results are not listed. The source made the active and inactive calls. Unless noted, calls come from the whole dose curve.

The nature of experiment [1]: Nuclear factor erythroid 2-related factor 2/antioxidant responsive element (Nrf2/ARE) small molecule agonists: qHTS cell viability counter screen in human keratinocytes (AID 1919968; active = well fitted curve in the direction sought with a large enough effect in the repeat runs; an effect the other way counts as inactive or inconclusive; note: nearly all actives have a fitted effect of over 55% in size; note: potency is the fitted concentration of half-maximal effect). A digest of the protocol: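 KeratinoSens HaCaT cells, 1,500/well, preincubated 5 h, then exposed to compounds in DMSO for 23 h at 37 C/5% CO2. Viability read as CellTiter-Fluor fluorescence after 1 h, in the same wells as the ARE-luciferase read.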
In general terms: In qHTS, concentration-response curves come from the screen itself.

Experiment [2] can be described thus: Nuclear factor erythroid 2-related factor 2/antioxidant responsive element (Nrf2/ARE) small molecule agonists: luciferase reporter gene qHTS assay in human keratinocytes (AID 1919969). Note: nearly all actives have a fitted effect of over 35% in size. Note: potency is the fitted concentration of half-maximal effect.
Experiment [3] deals with Gonadotropin-releasing hormone receptor (Homo sapiens) (UniProt P30968). As to the kind of experiment: Human gonadotropin-releasing hormone receptor (GnRHR) small molecule agonists, calcium flux assay in GnRHR-HEK293 cells (AID 1920063). Note: nearly all actives have a fitted effect of over 35% in size. The gist of the method:
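HEK293 cells stably expressing human GnRHR were dye-loaded for 1 h at 37 C. Compound was added in agonist mode and fluorescence (Ex/Em 480/540) recorded kinetically for 3 min. Fifteen concentrations, triplicates.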

The target of experiment [4] is KiSS-1 receptor (Homo sapiens) (UniProt Q969F8). As to the kind of experiment: Human kisspeptin (KISS1R) small molecule agonists, calcium flux assay in KISS1R-HEK293 cells (AID 1920064; active = well fitted curve in the direction sought with a large enough effect in the repeat runs; an effect the other way counts as inactive or inconclusive). A digest of the protocol: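 HEK293 cells stably expressing human KISS1R were loaded with calcium dye for 1 h at 37 C, then given compound; fluorescence (Ex/Em 480/540) was read kinetically for 3 min. Fifteen concentrations, triplicate.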
KiSS-1 receptor (Homo sapiens), sequence (Q969F8 whole entry, looked up): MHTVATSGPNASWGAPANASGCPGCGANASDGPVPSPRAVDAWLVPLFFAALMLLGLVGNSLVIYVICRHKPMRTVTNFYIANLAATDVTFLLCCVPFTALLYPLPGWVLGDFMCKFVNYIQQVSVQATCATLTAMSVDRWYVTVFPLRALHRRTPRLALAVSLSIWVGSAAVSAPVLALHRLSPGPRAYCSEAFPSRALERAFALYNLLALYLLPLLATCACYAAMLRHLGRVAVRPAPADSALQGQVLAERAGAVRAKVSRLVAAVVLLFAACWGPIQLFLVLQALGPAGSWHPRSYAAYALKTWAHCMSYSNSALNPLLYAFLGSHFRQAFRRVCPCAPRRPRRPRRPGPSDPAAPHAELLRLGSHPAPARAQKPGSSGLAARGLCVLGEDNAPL

Experiment [5] is described as follows: G protein-coupled receptor (GPCR) small molecule agonists, calcium flux assay: HEK293 wild type cell line counter screen (AID 1920065). The gist of the method:
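Wild-type HEK293 cells plated 18 h, loaded with calcium dye 1 h at 37 C, then compounds added in agonist mode (ATP as positive control). Kinetic fluorescence Ex/Em 480/540 recorded 3 min at 1 sec intervals; 15 concentrations, triplicate.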
(In general: A change in cytosolic calcium serves as a functional read-out for many receptors and channels.)

Experiment [6] in a line: p53 small molecule agonists, cell-based qHTS assay with human liver microsomes (AID 1963577).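 Note: p53 response element beta-lactamase reporter cells with liver microsomes plus NADPH.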 The gist of the method:
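Metabolically competent format: test substances, human liver microsomes and NADPH (both 0.5 mg/mL final) incubated with p53RE-bla cells 16 h at 37 C. Beta-lactamase reporter signal then quantified by fluorescence.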

A short description of experiment [7]: p53 small molecule agonists, cell-based qHTS assay with rat liver microsomes (AID 1963578). A digest of the protocol:
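Each plate received p53RE-bla cells, then compound, then rat liver microsomes and NADPH (both 0.5 mg/mL final). Plates were held 16 h at 37 C, and beta-lactamase activity was detected with LiveBLAzer over 2 h.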

Experiment [8] in a line: p53 small molecule agonists, cell-based qHTS assay with human liver microsomes: qHTS cell viability counter screen (AID 1963579). Note: nearly all actives have a fitted effect of over 45% in size. Note: potency is the fitted concentration of half-maximal effect. A digest of the protocol:
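Tox21 library compounds, delivered from DMSO stocks, were tested on p53RE-bla cells together with 0.5 mg/mL human liver microsomes and 0.5 mg/mL NADPH (final) over 16 h at 37 C; CellTiter-Glo luminescence served as the cytotoxicity measure.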

The nature of experiment [9]: p53 small molecule agonists, cell-based qHTS assay (AID 1963582; active = well fitted activation curve with a large enough effect in the signal ratio in the repeat runs, not every such curve was filed as active; the % refers to the signal ratio). A digest of the protocol: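 p53RE-bla reporter cells, compounds added in DMSO after 5 h plating, incubated 16 h at 37 C. Beta-lactamase read via 2 h room-temperature LiveBLAzer B/G FRET substrate, fluorescence intensity.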
Experiment [10] addresses 5-hydroxytryptamine receptor 2A (Homo sapiens) (UniProt P28223). As to the kind of experiment: 5-hydroxytryptamine receptor 2A (HTR2A) small molecule antagonists, cell-based qHTS assay (AID 1963586). Note: nearly all actives have a fitted effect of over 45% in size. The gist of the method: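 Antagonist-mode intracellular calcium assay: DOI (4 nM) added after 5 min compound pre-incubation at room temperature to dye-loaded HTR2A-CHO cells. Fluorescence followed for 3 min, sampled every second.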

Experiment [11] addresses Muscarinic acetylcholine receptor M1 (Homo sapiens) (UniProt P11229). As to the kind of experiment: Cholinergic receptor muscarinic 1 (CHRM1) small molecule antagonists, cell-based qHTS assay (AID 1963588). Note: nearly all actives have a fitted effect of over 40% in size. A digest of the protocol: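 CHRM1-CHO calcium-flux assay, antagonist mode. Cells were seeded 18 h, dye-loaded 1 h at 37 C and given compound for 5 min at RT, then acetylcholine was added at 50nM. FDSS fluorescence was read 3 min; 15 concentrations, three runs.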

Experiment [12] shares this target. As to the kind of experiment: Cholinergic receptor muscarinic 1 (CHRM1) small molecule agonists, cell-based qHTS assay (AID 1963589). Note: nearly all actives have a fitted effect of over 35% in size. A digest of the protocol:
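CHO cells stably expressing human CHRM1 were loaded with calcium dye for 1 h at 37 C, then compound was added in agonist mode. Intracellular calcium fluorescence was followed kinetically at 1 s intervals. Fifteen concentrations were tested in three independent runs.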

Experiment [13] can be described thus: cAMP Responsive Elements (CRE) small molecule agonists, cell-based qHTS assay (AID 1963590). The gist of the method: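 CRE-bla HEK 293T cells, 2,000/well in DMEM with 10% dialyzed FBS and 25 mM HEPES, pre-incubated 18 h at 37 C, then exposed to compound 3 h at 37 C. Beta-lactamase reporter read with LiveBLAzer B/G FRET substrate after 2 h at room temperature.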

Experiment [14] concerns the target Beta-2 adrenergic receptor (Homo sapiens) (UniProt P07550). The experiment in a line: Adrenergic beta2 receptor (ADRB2) small molecule antagonists, cell-based qHTS assay (AID 1963592). Note: series mostly up to about 92 µM; nearly all actives have a fitted effect of over 50% in size. A digest of the protocol: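 Cells (CHO, stable ADRB2 overexpression) incubated 18-20hr at 37C; compounds added from DMSO; agonist mix (1nM isoproterenol, 100uM IBMX, 25uM Ro-20-1724) added; 0.5hr RT; d2-cAMP and anti-cAMP-cryptate added; 1hr RT; 665/615 nm read.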

Experiment [15] concerns the target D(2) dopamine receptor (Homo sapiens) (UniProt P14416). As to the kind of experiment: Dopamine D2 receptor (DRD2) small molecule agonists, cell-based qHTS assay (AID 1963594). Note: nearly all actives have a fitted effect of over 35% in size. The gist of the method: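 HEK293 cells stably expressing human DRD2, pre-treated with PDE inhibitor Ro20-1724 (0.1 mM final) and compound 10 min at room temperature, then stimulated with NKH477 (200nM […]) for 30 min. cAMP read by HTRF (665/620 nm).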

Experiment [16] can be described thus: p53 small molecule agonists, cell-based qHTS assay: qHTS cell viability counter screen (AID 1963581). Note: nearly all actives have a fitted effect of over 45% in size. Note: potency is the fitted concentration of half-maximal effect. The gist of the method: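 p53RE-bla HCT-116 cells, compounds added 5 h after plating and incubated 16 h at 37 C. Cytotoxicity measured in the same wells as intracellular ATP by CellTiter-Glo luminescence after 30 min at room temperature.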
Experiment [17] concerns the target 5-hydroxytryptamine receptor 2A (Homo sapiens) (UniProt P28223). As to the kind of experiment: 5-hydroxytryptamine receptor 2A (HTR2A) small molecule agonists, cell-based qHTS assay (AID 1963587). Note: nearly all actives have a fitted effect of over 30% in size. A digest of the protocol: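 CHO cells stably expressing human HTR2A, plated 18 h, loaded with calcium dye 1 h at 37 C. Agonist mode: compounds added and intracellular calcium fluorescence recorded kinetically for 2 min at 1 sec intervals.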

Experiment [18] can be described thus: cAMP Responsive Elements (CRE) small molecule antagonists, cell-based qHTS assay (AID 1963591; active = well fitted inhibition curve with a large enough effect in the signal ratio in the repeat runs, not every such curve was filed as active; the % refers to the signal ratio). The gist of the method:
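CRE-bla HEK293T cells plated 18 h, then given compound plus NKH477 at 0.25 uM final for 3 h at 37C. Beta-lactamase reporter read with LiveBLAzer B/G FRET substrate after 2 h at room temperature.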

The target in experiment [19] is D(2) dopamine receptor (Homo sapiens) (UniProt P14416). The experiment in a line: Dopamine D2 receptor (DRD2) small molecule antagonists, cell-based qHTS assay (AID 1963595; active = well fitted inhibition curve with a large enough effect in the signal ratio in the repeat runs, with a control signal flat; the % refers to the signal ratio). The gist of the method:
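Stable D2 receptor HEK293 line, 24 h after seeding. Compound preincubated 10 min, then quinpirole (12 nM) with forskolin analogue NKH477 (200 nM), 30 min, room temperature. Detection by time-resolved FRET of cAMP.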
% is set by controls: 0 for no effect and ±100 for the full control effect.

Muscarinic acetylcholine receptor M1 (Homo sapiens), sequence (P11229 whole entry, looked up): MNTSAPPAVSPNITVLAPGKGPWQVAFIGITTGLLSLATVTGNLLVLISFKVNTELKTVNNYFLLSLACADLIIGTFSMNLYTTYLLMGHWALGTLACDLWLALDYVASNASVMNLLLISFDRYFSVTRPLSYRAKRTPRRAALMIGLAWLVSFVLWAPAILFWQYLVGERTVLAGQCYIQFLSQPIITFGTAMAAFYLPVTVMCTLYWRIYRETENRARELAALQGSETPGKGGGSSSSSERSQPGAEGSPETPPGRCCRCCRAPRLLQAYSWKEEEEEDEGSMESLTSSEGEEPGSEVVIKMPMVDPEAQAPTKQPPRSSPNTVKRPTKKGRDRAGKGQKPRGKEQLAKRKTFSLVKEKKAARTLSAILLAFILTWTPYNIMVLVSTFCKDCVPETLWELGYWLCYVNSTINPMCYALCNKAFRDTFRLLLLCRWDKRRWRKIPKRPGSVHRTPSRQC
Beta-2 adrenergic receptor (Homo sapiens), sequence (P07550 whole entry, looked up): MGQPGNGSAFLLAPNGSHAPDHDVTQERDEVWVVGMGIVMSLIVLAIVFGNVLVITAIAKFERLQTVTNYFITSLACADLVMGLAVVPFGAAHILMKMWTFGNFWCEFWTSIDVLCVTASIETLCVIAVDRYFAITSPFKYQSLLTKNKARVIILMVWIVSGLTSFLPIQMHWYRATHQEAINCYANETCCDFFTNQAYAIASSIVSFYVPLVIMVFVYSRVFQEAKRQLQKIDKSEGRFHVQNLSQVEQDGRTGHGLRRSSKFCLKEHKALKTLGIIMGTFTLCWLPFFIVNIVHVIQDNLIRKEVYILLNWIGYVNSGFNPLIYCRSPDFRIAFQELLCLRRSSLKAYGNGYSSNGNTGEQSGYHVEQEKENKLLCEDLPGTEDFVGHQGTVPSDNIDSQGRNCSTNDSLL
5-hydroxytryptamine receptor 2A (Homo sapiens), sequence (P28223 whole entry, looked up): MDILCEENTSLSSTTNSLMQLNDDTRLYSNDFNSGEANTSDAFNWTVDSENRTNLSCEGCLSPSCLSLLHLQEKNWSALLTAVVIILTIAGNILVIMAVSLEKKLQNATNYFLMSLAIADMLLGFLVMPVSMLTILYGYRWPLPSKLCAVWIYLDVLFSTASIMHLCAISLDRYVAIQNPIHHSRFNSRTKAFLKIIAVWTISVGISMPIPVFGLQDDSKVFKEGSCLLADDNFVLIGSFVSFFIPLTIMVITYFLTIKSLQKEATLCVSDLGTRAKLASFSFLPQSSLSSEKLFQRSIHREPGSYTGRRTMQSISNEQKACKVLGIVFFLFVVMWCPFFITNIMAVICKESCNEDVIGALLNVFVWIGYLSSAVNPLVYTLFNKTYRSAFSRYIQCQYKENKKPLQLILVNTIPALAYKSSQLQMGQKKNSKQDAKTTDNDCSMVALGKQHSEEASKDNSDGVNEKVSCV
D(2) dopamine receptor (Homo sapiens), sequence (P14416 whole entry, looked up): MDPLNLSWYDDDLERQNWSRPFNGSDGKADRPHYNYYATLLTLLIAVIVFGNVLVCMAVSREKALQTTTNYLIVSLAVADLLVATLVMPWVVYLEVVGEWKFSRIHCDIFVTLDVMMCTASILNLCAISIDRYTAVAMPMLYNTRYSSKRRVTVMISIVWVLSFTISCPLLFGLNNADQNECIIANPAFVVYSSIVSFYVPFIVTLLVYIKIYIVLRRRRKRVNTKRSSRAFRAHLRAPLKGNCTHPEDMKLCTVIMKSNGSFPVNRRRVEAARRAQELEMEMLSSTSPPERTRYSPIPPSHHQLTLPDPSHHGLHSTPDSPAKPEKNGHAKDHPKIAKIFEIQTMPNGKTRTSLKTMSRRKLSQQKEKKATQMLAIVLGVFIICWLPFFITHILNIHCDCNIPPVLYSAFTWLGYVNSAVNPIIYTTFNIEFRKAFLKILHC
Gonadotropin-releasing hormone receptor (Homo sapiens), sequence (P30968 whole entry, looked up): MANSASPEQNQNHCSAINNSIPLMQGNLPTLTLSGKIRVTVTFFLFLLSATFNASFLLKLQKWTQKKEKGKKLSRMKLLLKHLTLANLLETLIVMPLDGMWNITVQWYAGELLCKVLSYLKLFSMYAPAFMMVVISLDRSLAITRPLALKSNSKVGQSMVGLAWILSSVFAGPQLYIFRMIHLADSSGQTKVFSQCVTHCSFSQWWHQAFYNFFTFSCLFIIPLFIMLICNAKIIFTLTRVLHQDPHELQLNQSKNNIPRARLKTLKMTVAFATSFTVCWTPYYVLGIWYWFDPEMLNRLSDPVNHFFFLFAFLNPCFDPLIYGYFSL

Regarding `CCOC(=O)OCC/C(SC(=O)OCC)=C(\C)N(C=O)Cc1cnc(C)nc1N`, the Potency entry in [1], in [2], in experiment [3], in [6], in experiment [7] and in experiment [8] was “inactive” throughout. The Potency entry in experiment [9], in experiment [10], in experiment [11], in [12], in experiment [13] and in experiment [14] was “inactive” throughout. Moreover, the Potency entry in experiment [15] was “inactive”. Besides, the result in [4] and in [5] was inactive.

Turning to `Cc1ccc2c(c1[N+](=O)[O-])C(=O)c1ccccc1C2=O`, the Potency result in [1], in experiment [3], in experiment [6], in [7], in [8] and in experiment [16] was “inactive” each time. Also, the Potency entry in experiment [10], in [17], in experiment [11], in experiment [12], in [18] and in [14] was “inactive” in each case. Also, the Potency result in experiment [15] was “inactive”. Besides, the Potency in experiment [2] was 16.9 µM (active). Moreover, the result in experiment [4] and in experiment [5] was inactive.

Regarding `Cc1cc(F)ccc1-c1cc(N2CC[C@@H](O)[C@H]2CO)ncc1N(C)C(=O)C(C)(C)c1cc(C(F)(F)F)cc(C(F)(F)F)c1`, the Potency in [1] was 19 µM (active); in experiment [8] it was 14.3 µM (active); in [16], 16 µM (active). Besides, the Potency entry in experiment [2], in [3], in experiment [6], in experiment [7], in experiment [10] and in experiment [17] was “inactive” each time. For the same compound, the Potency entry in [11], in experiment [12], in experiment [15] and in [19] was “inactive” throughout. Further, the outcome in experiment [4] and in experiment [5] was inactive.

Take `CCCCCCCCCCCC[N+](C)(C)CCCCCCCCCCCC`: the Potency in experiment [1] was 24.3 µM (active). The Potency entry in experiment [2], in experiment [3], in experiment [6], in experiment [7], in experiment [8] and in experiment [16] was “inactive” in each case. The Potency result in experiment [17], in experiment [11], in experiment [12], in experiment [14] and in experiment [15] was “inactive” throughout. In addition, the outcome in experiment [4] and in experiment [5] was inactive.

Turning to `CCCCCCCCCCCCCCCCCCOCCO`, the values for the activity change, negative = cytotoxicity in experiment [1], in experiment [8] and in experiment [16] were 1.01% [at 19 µM], -1.11% [at 13.5 µM] and 16.5% [at 13.5 µM], respectively. Also, the activity, positive = activation in [2] is -0.745% [at 19 µM]. For the same compound, in experiment [3], the activity change is 0.36% [at 11.8 µM, stronger effect = higher value]. Also, the activation in experiment [4] was 1.36% [at 15.8 µM]; in experiment [5], 0.568% [at 11.8 µM]; in [6], 4.4% [at 13.5 µM]; in experiment [7], 0.0249% [at 13.6 µM]; in experiment [17], -2.03% [at 15.9 µM]; in experiment [12] it was -0.156% [at 15.8 µM]. Moreover, the values for the activation in experiment [13] and in experiment [15] were 3.72% [at 19 µM] and -2.91% [at 19 µM], respectively. In addition, the activity, negative = inhibition in experiment [10] was -22.3% [at 12.7 µM]. The activity change, negative = inhibition in [18] was 0.259% [at 18.9 µM]; in experiment [14] it was -12.3% [at 19 µM].

Turning to `C#CCOC(=O)[C@@H](C)Oc1ccc(Oc2ncc(Cl)cc2F)cc1`, the Potency result in experiment [1], in [2], in [3], in experiment [6], in experiment [7] and in [8] was “inactive” each time. Besides, the Potency result in experiment [9], in experiment [10], in experiment [17], in experiment [11], in experiment [12] and in experiment [18] was “inactive” throughout. Moreover, the Potency result in experiment [14], in experiment [15] and in [19] was “inactive” in each case. Besides, the result in experiment [4] and in experiment [5] was inactive.

In the case of `CCCCCCCCCCCCCCCCCCOS(=O)(=O)O`, the Potency in experiment [1] is 68.6 µM (active). The Potency result in experiment [2], in experiment [3], in experiment [6], in experiment [7], in experiment [8] and in experiment [9] was “inactive” each time. Moreover, the Potency result in experiment [10], in experiment [11], in experiment [12], in experiment [13], in experiment [18] and in experiment [19] was “inactive” each time. For the same compound, the outcome in [4] and in experiment [5] was inactive.

On to `CC(C)=CCC/C(C)=C\C#N`, for which the Potency entry in [1], in experiment [2], in [3], in experiment [6], in experiment [7] and in [8] was “inactive” throughout. Moreover, the Potency entry in experiment [16], in [9], in experiment [11], in experiment [12], in [13] and in experiment [15] was “inactive” throughout. Besides, the outcome in experiment [4] and in [5] was inactive.

For the origin of these results see PubChem BioAssay (Tox21).
